Results filed as inconclusive are left out. Calls of active or inactive are those of the source. Unless noted, calls follow the shape of the full dose curve.

The nature of the first assay: qHTS assay to identify small molecule agonists of the endoplasmic reticulum stress response signaling pathway (AID 1159516; active = well fitted activation curve with a large enough effect in the signal ratio in the repeat runs, not every such curve was filed as active; the % refers to the signal ratio). The settings on record: ESRE-bla HeLa, ER stress beta-lactamase reporter, 5 h; series mostly up to 61 µM. The essentials: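 Beta-lactamase expression from the ER stress response element in HeLa reporter cells is quantified with the LiveBLAzer B/G FRET substrate, read at 405 nm excitation after 2 hr at room temperature, following 5 hr compound treatment at 37 C.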
In general terms: qHTS replaces the single test concentration by a dilution series.
As for `CC1=NN(c2cccc(S(=O)(=O)O)c2)C(=O)C1`, the compound was classed as inactive.
As for `Cc1onc(-c2c(Cl)cccc2Cl)c1C(=O)Cl`, the compound was called inactive.
On to `N[C@H](C(=O)O)[C@@H](O)c1ccc(O)c(O)c1`, for which the result was inactive.
Take `C1CCC2=NCCCN2CC1`: the compound was classed as inactive.
As for `CC(C#N)(CCC(=O)O)N=NC(C)(C#N)CCC(=O)O` (stereo unspecified), the result was inactive.
As for `C=CN1CCCCCC1=O`, the outcome was inactive.
Still for that read-out and setting: the result for `CC[N+](CC)(CC)CCOc1cccc(OCC[N+](CC)(CC)CC)c1OCC[N+](CC)(CC)CC` reads “inactive”; that for `CC(C)(N)C#N`, “inactive”; that for `OCCCCCO`, “inactive”.
On the same count and under the same terms, the result for `C=CCOCC(O)CO` (stereo unspecified) reads “inactive”.
Regarding `CC(=O)O[C@@]12CO[C@@H]1C[C@H](O)[C@@]1(C)C(=O)[C@H](O)C3=C(C)[C@@H](OC(=O)[C@H](O)[C@@H](NC(=O)OC(C)(C)C)c4ccccc4)C[C@@](O)([C@@H](OC(=O)c4ccccc4)[C@H]21)C3(C)C`, the compound was called inactive.
As for `CC(C)(C)C(=O)c1ccccc1`, the result was inactive.
In the case of `CCN[C@H]1C[C@H](C)S(=O)(=O)c2sc(S(N)(=O)=O)cc21`, the result was inactive.
Still for that read-out and setting: then `C[N+]12CCC(CC1)C(OC(=O)C(O)(c1ccccc1)c1ccccc1)C2` (stereo unspecified), with “inactive”; and `c1coc(CNc2ncnc3nc[nH]c23)c1`, with “inactive”; and `NC(=O)Cc1cccc2ccccc12`, with “inactive”.
`CCCn1cc[n+](C)c1C`: the call was inactive.
Same read-out and setting: the result for `O=C(c1ccccc1)C1(O)CCCCC1` reads “inactive”; that for `Nc1ccncc1N`, “inactive”.
Take `C=COC(=O)C(C)(CC)CCC(C)C` (stereo unspecified): the compound was classed as inactive.
Turning to `CC(=O)Oc1cccc(C)c1`, the result was inactive.
Same read-out and setting: the result for `CN(C)CCCN(C)CCCN(C)C` reads “inactive”.
The same measure, in the same setting: the result for `O=S(=O)(O)c1cc(O)c(O)c(S(=O)(=O)O)c1` reads “inactive”; that for `Cc1ncc(COP(=O)(O)O)c(C=O)c1O`, “inactive”.
With `O=CN(CCO)CCO`, the compound was called inactive.
Same read-out and setting: then `CCCc1ncc(C[n+]2ccccc2C)c(N)n1`, with “inactive”.
On the same count and under the same terms, the result for `CC1=NS(=O)(=O)c2cc(Cl)ccc2N1` reads “inactive”.
With `CCOCC(C)O` (stereo unspecified), the compound was classed as inactive.
The same measure, in the same setting: then `COc1ccnc(CS(=O)c2nc3cc(OC(F)F)ccc3[nH]2)c1OC` (stereo unspecified), with “inactive”; and `C=C(C)C(=O)OCC(O)CO` (stereo unspecified), with “inactive”.
Same read-out and setting: then `CCN(C=O)CC`, with “inactive”; and `C[C@@H]1CCC[C@H](C)N1`, with “inactive”; and `COc1cc(-c2ccc(=O)[nH]n2)ccc1OC(F)F`, with “inactive”.
On the same count and under the same terms, then `CC(C)(CCC(=O)O)C(=O)O`, with “inactive”; and `Cc1ccc(C(=O)Nc2ccc(S(=O)(=O)O)c3cc(S(=O)(=O)O)cc(S(=O)(=O)O)c23)cc1NC(=O)c1cccc(NC(=O)Nc2cccc(C(=O)Nc3cc(C(=O)Nc4ccc(S(=O)(=O)O)c5cc(S(=O)(=O)O)cc(S(=O)(=O)O)c45)ccc3C)c2)c1`, with “inactive”.
Take `Cc1nc(C2CCCCC2)c(-c2ccc(S(N)(=O)=O)c(F)c2)o1`: the call was inactive.
On the same count and under the same terms, then `COc1cc(C)nc(-n2nc(C)cc2OC)n1`, with “inactive”; and `Cc1coc2ccccc2c1=O`, with “inactive”.

A further assay is described as follows: qHTS assay to identify small molecule agonists of the endoplasmic reticulum stress response signaling pathway - cell viability counter screen (AID 1159517). Also: nearly all actives have a fitted effect of over 50% in size. The settings on record: ESRE-bla HeLa viability, CellTiter-Glo luminescence, 5 h; series mostly up to 61 µM. In short, it runs like this:
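ESRE-bla HeLa cells (1,500/well) were plated overnight at 37 C and exposed to compounds for 5 hr. After the 2 hr beta-lactamase substrate read, CellTiter-Glo went into the same wells, and luminescence was read after 30 min at room temperature.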
With `CC1=NN(c2cccc(S(=O)(=O)O)c2)C(=O)C1`, the compound was called inactive.
Still for that read-out and setting: then `Cc1onc(-c2c(Cl)cccc2Cl)c1C(=O)Cl`, with “inactive”.
Still for that read-out and setting: the result for `N[C@H](C(=O)O)[C@@H](O)c1ccc(O)c(O)c1` reads “inactive”; that for `C1CCC2=NCCCN2CC1`, “inactive”.
Take `CC(C#N)(CCC(=O)O)N=NC(C)(C#N)CCC(=O)O` (stereo unspecified): the outcome was inactive.
As for `C=CN1CCCCCC1=O`, the call was inactive.
The same measure, in the same setting: then `CC[N+](CC)(CC)CCOc1cccc(OCC[N+](CC)(CC)CC)c1OCC[N+](CC)(CC)CC`, with “inactive”; and `CC(C)(N)C#N`, with “inactive”.
On the same count and under the same terms, the result for `OCCCCCO` reads “inactive”; that for `C=CCOCC(O)CO` (stereo unspecified), “inactive”.
Consider `CC(=O)O[C@@]12CO[C@@H]1C[C@H](O)[C@@]1(C)C(=O)[C@H](O)C3=C(C)[C@@H](OC(=O)[C@H](O)[C@@H](NC(=O)OC(C)(C)C)c4ccccc4)C[C@@](O)([C@@H](OC(=O)c4ccccc4)[C@H]21)C3(C)C`, for which the compound was classed as inactive.
On the same count and under the same terms, then `CC(C)(C)C(=O)c1ccccc1`, with “inactive”; and `CCN[C@H]1C[C@H](C)S(=O)(=O)c2sc(S(N)(=O)=O)cc21`, with “inactive”; and `C[N+]12CCC(CC1)C(OC(=O)C(O)(c1ccccc1)c1ccccc1)C2` (stereo unspecified), with “inactive”.
Still for that read-out and setting: the result for `c1coc(CNc2ncnc3nc[nH]c23)c1` reads “inactive”; that for `NC(=O)Cc1cccc2ccccc12`, “inactive”.
Turning to `CCCn1cc[n+](C)c1C`, the compound was called inactive.
The same measure, in the same setting: the result for `O=C(c1ccccc1)C1(O)CCCCC1` reads “inactive”.
On to `Nc1ccncc1N`, for which the result was inactive.
Consider `C=COC(=O)C(C)(CC)CCC(C)C` (stereo unspecified), for which the call was inactive.
On to `CC(=O)Oc1cccc(C)c1`, for which the compound was called inactive.
The same measure, in the same setting: then `CN(C)CCCN(C)CCCN(C)C`, with “inactive”; and `O=S(=O)(O)c1cc(O)c(O)c(S(=O)(=O)O)c1`, with “inactive”.
On the same count and under the same terms, then `Cc1ncc(COP(=O)(O)O)c(C=O)c1O`, with “inactive”; and `O=CN(CCO)CCO`, with “inactive”; and `CCCc1ncc(C[n+]2ccccc2C)c(N)n1`, with “inactive”.
Consider `CC1=NS(=O)(=O)c2cc(Cl)ccc2N1`, for which the result was inactive.
Same read-out and setting: the result for `CCOCC(C)O` (stereo unspecified) reads “inactive”; that for `COc1ccnc(CS(=O)c2nc3cc(OC(F)F)ccc3[nH]2)c1OC` (stereo unspecified), “inactive”; that for `C=C(C)C(=O)OCC(O)CO` (stereo unspecified), “inactive”.
Still for that read-out and setting: then `CCN(C=O)CC`, with “inactive”; and `C[C@@H]1CCC[C@H](C)N1`, with “inactive”; and `COc1cc(-c2ccc(=O)[nH]n2)ccc1OC(F)F`, with “inactive”.
On the same count and under the same terms, the result for `CC(C)(CCC(=O)O)C(=O)O` reads “inactive”.
For `Cc1ccc(C(=O)Nc2ccc(S(=O)(=O)O)c3cc(S(=O)(=O)O)cc(S(=O)(=O)O)c23)cc1NC(=O)c1cccc(NC(=O)Nc2cccc(C(=O)Nc3cc(C(=O)Nc4ccc(S(=O)(=O)O)c5cc(S(=O)(=O)O)cc(S(=O)(=O)O)c45)ccc3C)c2)c1`, the compound was classed as inactive.
Still for that read-out and setting: then `Cc1nc(C2CCCCC2)c(-c2ccc(S(N)(=O)=O)c(F)c2)o1`, with “inactive”.
Consider `COc1cc(C)nc(-n2nc(C)cc2OC)n1`, for which the outcome was inactive.
On the same count and under the same terms, the result for `Cc1coc2ccccc2c1=O` reads “inactive”.

The record behind these values is PubChem BioAssay (Tox21).
